PubChem BioAssay (NCI)
About 83,000 compounds went through this panel and 20% of them were active in at least one assay; those are over-represented in the sample as a whole.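 Method: cells in 96-well plates; compound added at one concentration; 48 h incubation; percent growth measured; values under 10 scored active.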 Values without a mark were called inactive. Calls of active or inactive are those of the source.

Experiments:
Test in all cases: NCI-60 one-dose screen, 48 h (100 = growth as untreated, 0 = no growth, -100 = all killed)
Conditions in all cases: 10 µM unless noted
[1] = test system: HCT-15 colon
[2] = test system: HT29 colon
[3] = test system: SNB-75 CNS
[4] = test system: SNB-19 CNS
[5] = test system: U251 CNS
[6] = test system: PC-3 prostate
[7] = test system: SK-MEL-5 melanoma
[8] = test system: UACC-62 melanoma
[9] = test system: LOX IMVI melanoma
[10] = test system: SK-MEL-28 melanoma
[11] = test system: SK-MEL-2 melanoma
[12] = test system: EKVX NSCLC
[13] = test system: SN12C renal
[14] = test system: UO-31 renal
[15] = test system: TK-10 renal
[16] = test system: ACHN renal
[17] = test system: CAKI-1 renal
[18] = test system: A498 renal
[19] = test system: CCRF-CEM leukemia
[20] = test system: MOLT-4 leukemia

Row | SMILES | growth [1] | growth [2] | growth [3] | growth [4] | growth [5] | growth [6] | growth [7] | growth [8] | growth [9] | growth [10] | growth [11] | growth [12] | growth [13] | growth [14] | growth [15] | growth [16] | growth [17] | growth [18] | growth [19] | growth [20]
1 | O=C1N(Cc2ccccc2Cl)c2ccccc2C12NN=C(c1ccccc1)S2 (stereo unspecified) | 35.3% | 107% | 71.8% | 53% | 36.1% | 45.1% | 53.3% | 58.6% | 42.3% | 78.6% | 91.3% | 58.1% | 64.1% | 54.2% | 105% | 59.4% | 47.4% | 52.8% | 57.3% | 53.6%
2 | COc1ccc(C(=O)N2N=C(c3ccc(F)cc3)CC2c2cn(-c3ccccc3)nc2-c2ccccc2)cc1 (stereo unspecified) | 55.9% | 37.6% | 72.5% | 80% | 30.6% | 71.6% | 90.7% | 61% | 41.8% | 71.9% | 75.1% | 70.9% | 63% | 68.1% | 80.2% | 86.5% | 63.2% | 93.2% | 57.1% | 42.2%
3 | O=C(c1ccccc1)c1cccc(C(Br)Br)c1 | 73.4% | 63.5% | 73.9% | 83.6% | 88.9% | 91.8% | 74% | 81.1% | 80.6% | 93.2% | 74.5% | 107% | 89.7% | 74.1% | 78.9% | 91% | 78.2% | 77.2% | 103% | 81.5%
4 | COC(=O)c1ccc2c(c1)nc(-c1cc3ccccc3[nH]c1=O)n2-c1cc(C(C)(C)C)[nH]n1 | 78.2% | 7.39% (active) | 101% | 35% | 39.7% | 53% | 74.9% | 51.2% | 11.2% | 84.1% | 55.9% | 85.6% | 57.3% | 29.1% | 113% | 78.5% | 67.9% | 59.6% | – | 18.1%
5 | COc1ccc(-c2cc(C(=O)Nc3ccc(Br)cc3)nc3[nH]c(=O)sc23)cc1 | 37% | 50.1% | 78.4% | 36.5% | 28.8% | 34.8% | 8.56% (active) | 8.05% (active) | 36.7% | 38.5% | -5.01% (active) | 37.2% | 20.4% | 28.6% | 19.9% | 54.8% | 34.6% | -2.87% (active) | – | 27.8%
6 | Oc1c(C(Nc2cccc3ccccc23)c2ccccc2)ccc2cccnc12 (stereo unspecified) | 28.1% | 29.3% | 72.2% | 51.7% | 20.6% | 38.1% | 43.9% | 14.7% | 15.3% | 57.6% | 0.608% (active) | 31% | 38.9% | 20.4% | 46% | 22.1% | 12.7% | 36.7% | – | -11.9% (active)
7 | O=C(O)C(CCc1ccccc1)NCc1ccccc1 (stereo unspecified) | 99.2% | 96.2% | 90.3% | 97.5% | 107% | 91.3% | 109% | 94.5% | 92% | 107% | 94.9% | 102% | 93% | 77.8% | 91% | 95.8% | 100% | 86.2% | – | 108%
8 | O=C(Nc1cccc(N=Cc2c(O)ccc3ccccc23)c1)c1ccccc1 | 93.6% | 90.9% | 77.9% | 101% | 92.6% | 86.9% | 91.3% | 94.4% | 96.1% | 107% | 87.9% | 93.8% | 99% | 65.9% | 92.4% | 96.3% | 84.7% | 103% | 90.8% | 147%
9 | CN1C(=O)C(C2=NNC(c3ccccc3C(=O)O)C2)C(=O)N(C)C1=O (stereo unspecified) | 106% | 98.5% | 85.4% | 92.9% | 98.1% | 95.6% | 108% | 96.2% | 101% | 123% | 98.9% | 102% | 97.2% | 86.5% | 96.9% | 106% | 86.6% | 90.8% | – | 93.8%
10 | O=C1Nc2ccc(Br)cc2/C1=N/c1nc(-c2ccccc2)cs1 | 94.9% | 91.7% | 79% | 96.2% | 92.9% | 62.3% | 77.5% | 80.5% | 92% | 95% | 88% | 66.8% | 96% | 63.9% | 109% | 94.8% | 70.7% | 78.9% | – | 59.2%
11 | O=C(C(=O)N1CCCC1)c1cn(CCCn2cc(C(=O)C(=O)N3CCCC3)c3cc(Br)ccc32)c2ccc(Br)cc12 | 84.6% | 79.3% | 46.3% | 85.5% | 36.6% | 66.5% | 90.8% | 85.1% | 57.9% | 79.8% | 107% | 54% | 83.3% | 72.6% | 92.7% | 55.2% | 46.7% | – | 74% | 73.6%
12 | N#CCCn1cnc2c(N)ncnc21 | 98.3% | 101% | 93.8% | 99.4% | 98.8% | 94.2% | 113% | 96.7% | 97.1% | 107% | 106% | 104% | 94.2% | 116% | 114% | 94% | 97% | 112% | – | 92.1%
13 | COc1cc2ncnc(Nc3ccc(S(=O)(=O)Nc4cc(C)on4)cc3)c2cc1OCCCN1CCN(c2ccc([N+](=O)[O-])cc2)CC1 | 105% | 107% | 91.9% | 100% | 97.1% | 104% | 111% | 94.4% | 96.1% | 112% | 109% | 116% | 102% | 79.2% | 103% | 109% | 92.8% | 110% | – | 111%
